mHTT CaM bind – inhibitors of human mutant huntingtin-calmodulin interaction; P42858; AlphaScreen His-mHTT/GST-CaM binding, luminescence; inhibition, % at 15 µM; 190,000 tested, 3.6% active; AID 1671202;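 further: 0% = both proteins with DMSO and 100% = one protein alone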
Pf apPOL inh – Pf-apPOL DNA polymerase inhibition | Recombinant Pf-apPOL, molecular beacon fluorescence, 1.5 h | inhibition, % at 10 µM | 210,000 tested, 0.25% active | AID 1794808
Starred values were filed as active, the others as inactive; nt = no result given. Hits are enriched below; roughly 3.5% of the tested compounds scored in any of these assays. No stated cut-off is given here; in the data, active means inhibition above about 50%; inactive means the rest.

SMILES	mHTT CaM bind	Pf apPOL inh
O=C(NCc1csc(C2CCCN(S(=O)(=O)c3ccc(F)cc3F)C2)n1)C1CC1 (centres undefined)	-11	-9
O=C1CC(c2ccco2)Sc2ccccc2N1Cc1cccc(F)c1 (centres undefined)	4	2
O=C(/C=C/c1ccccc1)Nc1c2c(nn1-c1ccc(F)cc1)CSC2	76*	-9
COc1ncc(-c2ccc(N3C(c4ccsc4)=Cc4ccc(F)cc4C3CC(=O)c3ccco3)cc2)cn1 (centres undefined)	15	-6
Cc1nn(C)cc1CN(C)C(=O)c1ccc(N2CCNC(c3ccccc3)C2)nc1 (centres undefined)	8	2
O=C(Cc1c[nH]c2ccccc12)N(CC1CCCO1)C1(C(=O)NC2CCCC2)CCCCC1 (centres undefined)	67*	-7
Cc1cc2c(cc1C)N[C@]1(C[C@H]3CCCC(=O)N4CC[C@@H](C1)[C@@H]34)C(=NCc1ccccc1)N2	34	2
CC(C)(C)N=C1Nc2ccccc2NC12CCCN(C(=O)Cc1cccs1)C2 (centres undefined)	64*	0
Cc1cc(N2CCOCC2)nc2ccc(NC(=O)/C=C/c3ccccc3Cl)cc12	38	-3
CCOc1ccc(C2NC(=O)c3c(sc4c3CCN(C)C4)N2)c(O)c1 (centres undefined)	3	-5
COc1cccc(-c2ccc(CN3C(C)C(=O)N(Cc4cn(Cc5ccco5)nn4)CCS3(=O)=O)cc2)c1OC (centres undefined)	2	0
Cc1ccc(-n2nc3c(c2NC(=O)c2ccco2)CSC3)cc1	33	-4
Cc1c(C(=O)O)cccc1-c1ccc(/C=C/[N+](=O)[O-])o1	3	-12
O=C(NCC1(O)CCOCC1)c1ccc(F)cc1	-16	-6
Cc1ccc(C)c(N=Cc2cc3c(cc2[N+](=O)[O-])OCO3)c1	66*	nt
COc1cccc(OCCSc2nc3ccccc3s2)c1	96*	-7
CCOc1cc(C=C2SC(=S)N(C(CCSC)C(=O)O)C2=O)ccc1O (centres undefined)	32	-36
CN(C)C(=O)c1cc2c(s1)CCC(C(=O)N1CCN(C3CCCCC3)CC1)C2 (centres undefined)	6	-6
COCOCCn1cc(CN2CCS(=O)(=O)N(Cc3ccc(-c4cccc(N(C)C)c4)cc3)C(C(C)C)C2=O)nn1 (centres undefined)	57*	-3
CN(CCNC(=O)CN1C(=O)/C(=C/c2ccccc2F)Sc2ccccc21)Cc1ccccc1	92*	-1
COc1cccc(CN2CCc3nc(Nc4ccc5c(c4)OCO5)ncc3C2)c1	84*	3
Cn1cc(CN2CCC(C(=O)NCc3ccco3)CC2)c2cc(Cl)ccc21	25	-3
Cc1ccc(S(=O)(=O)N2CCC(=O)N([C@H](COCc3ccc(Cl)cc3Cl)Cc3ccccc3)CC2)cc1	-10	-4
Cc1ccc([N+](=O)[O-])c2c3c([nH]c12)C(=NCCO)CCC3	22	1
O=C1Nc2ccc(Cl)cc2/C1=C/c1ccccc1F	19	7
SMILES	mHTT CaM bind	Pf apPOL inh
CC(=O)N1CCc2ccc(OCC(=O)N3CCOCC3)cc2C1c1ccccc1 (centres undefined)	6	-2
COc1ccccc1/C=C1\N=C(SCC(=O)Nc2cc(C)on2)N(c2ccccc2)C1=O	6	-4
Cc1cccc(CC(=O)N2CCN(C3=NC=CN4C3=NCC4C)CC2)c1 (centres undefined)	37	-19
N#CSC(CS(=O)(=O)c1ccc([N+](=O)[O-])cc1)c1ccccc1 (centres undefined)	62*	-10
COc1ccc(-n2nnnc2CNS(=O)(=O)N(C)C)cc1	-13	-5
CC(C)(C)C(=O)Nc1sc2c(c1C(=O)Nc1ccccn1)CCCC2	-6	-8
CCCCC1(CCCC)NC(=S)N(c2ccc(C)cc2)N1	-6	nt
N#Cc1c(Nc2ccc(F)cc2)sc2c(O)cc(=O)[nH]c12	51*	-3
Cc1cc(C)cc(C(=O)N2CCCC(C(=O)Nc3ccc(F)cc3C)C2)c1 (centres undefined)	-1	1
Cc1cccc(NC(c2ccccc2F)c2ccc3cccnc3c2O)n1 (centres undefined)	99*	-13
Cc1cc(C(=O)Nc2cccc(-c3nc4ccccc4s3)c2)on1	-2	54*
CN(C)c1ccc(C(=O)Nc2nc(C(C)(C)C)cs2)cc1[N+](=O)[O-]	62*	-8
O=c1[nH]c2ccc(Br)cc2c(-c2ccccc2)c1NS(=O)(=O)c1ccccc1	98*	21
NC1=NC(=Nc2ccccc2)c2ccccc21	3	-2
Cc1sc2c(=O)n(C3CC3)cnc2c1C(=O)NCc1cccc(Br)c1	-3	6
OC(CNCCc1ccccc1)CN1c2ccccc2Sc2ccccc21 (centres undefined)	100*	-1
COc1ccc(-c2csc(Nc3cccc(O)c3)n2)cc1OC	68*	3
O=C(Nc1ccccc1Cl)c1cc(S(=O)(=O)NC2CCCCCC2)ccc1F	-15	-42
Cc1ccc2nc(-c3cc(N=Cc4ccc([N+](=O)[O-])cc4)ccc3O)[nH]c2c1	55*	1
COc1ccc(-n2nc3c(c2NC(=O)c2ccco2)CS(=O)(=O)C3)cc1	4	1
Nc1nc(N2CCCC3CCCCC32)ncc1[N+](=O)[O-] (centres undefined)	1	-6
Cc1ccc(N2CCN(C(=O)c3sc(Nc4ccc(F)cn4)nc3C)CC2)cc1	78*	-6
O=C(Cn1nc2c(c1NC(=O)c1c[nH]c3ccccc13)CSC2)NCCc1ccccc1	93*	0
O=C(Cc1c[nH]c2ncccc12)NCc1cccc(C(F)(F)F)c1	0	-1
O=C(c1cc2c(s1)CN(C1CCCC1)C2)N1CCN(c2ncccn2)CC1	24	-2
SMILES	mHTT CaM bind	Pf apPOL inh
Cc1ccc(NC(NC(=O)c2cccs2)C(=O)c2ccccc2)cc1 (centres undefined)	38	-3
N#CC1=C(N)N(c2ccc(Br)cc2F)C2=C(C(=O)CCC2)C1c1ccsc1 (centres undefined)	12	2
OC(CN1c2ccccc2Sc2ccccc21)Cn1cnc(-c2ccccc2)c1-c1ccccc1 (centres undefined)	100*	nt
CCOc1cc(/C=C(\C#N)c2nc3ccc(C)cc3[nH]2)cc(Cl)c1O	84*	-3
CC1CCC2(CC1)OCC(C(=O)NC(C)C)N2C(=O)c1ccccc1C(F)(F)F (centres undefined)	9	-2
O=[N+]([O-])c1ccc(CSc2ccccn2)cc1	nt	0
CC(C)(C)N=C1Nc2ncccc2NC12CCCN(C(=O)c1cc(-c3cccs3)[nH]n1)C2 (centres undefined)	10	-3
CC(=O)C1=C(O)C(=O)N(c2ccc(Br)cc2)C1c1ccccc1 (centres undefined)	25	1
O=C1CCCC2=C1C(c1ccncc1)n1nc(-c3cccc(Cl)c3)nc1N2 (centres undefined)	55*	-3
COc1ccc2cc(C(=O)N3CCc4c(c(C(=O)NCc5ccccc5)nn4C)C3)[nH]c2c1	37	-2
O=C1[C@H](Cc2ccccc2)NCCCC[C@H](c2ccco2)N1Cc1ccccc1	93*	2
Cc1nc(C(=O)N2CCN(C)CC2)c(C)n1C1CCN(C)CC1	-1	-6
CCCCOC(=O)COc1cc(C)cc2oc(=O)cc(-c3ccccc3)c12	-10	-10
CC(C)(C)c1ccc(S(=O)(=O)N2CCC(C(=O)NCc3cscn3)CC2)cc1	4	-4
CSc1ccc(C2CC(c3ccccc3)Nc3nnnn32)cc1 (centres undefined)	1	-6
Cc1sc(C(=O)N2CCCC2)c2ncnc(NCc3cccc(Cl)c3)c12	4	-4
O=C(NCCN1CCCC1)C1CCN(c2ccc(Br)cc2)C1=O (centres undefined)	12	7
COc1cc(NC(=O)c2ccc(OCc3ccccc3)cc2)c(OC)cc1Cl	-7	-8
COCCNC(=O)C1CCN(Cc2cc3ccccc3n2Cc2ccccc2Cl)CC1	83*	0
O=C(Nc1ccc2oc(-c3ccccc3Cl)nc2c1)c1ncn[nH]1	77*	58*

Screening results from PubChem.
